Records with an inconclusive call do not appear. More than one record can exist for a structure, and the calls need not agree. The source made the active and inactive calls. The calls were made as follows, unless noted: active = hit-call score of the fitted dose curve at least 0.9, where 1 is the maximum; inactive = score below 0.9.

What is called AC50 is the midpoint of the concentration-response curve, whichever way the signal moves.

For experiment [1], the target named is human Peroxisome Proliferator-activated Receptor alpha (PPARa), PPARA (gene 5465) (UniProt Q07869). In words: ATG_PPARa_TRANS: Attagene TRANS-FACTORIAL HepG2 Assay for human Peroxisome Proliferator-activated Receptor alpha (PPARa) (AID 2283001; active = hit-call score of the fitted dose curve at least 0.9, where 1 is the maximum;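 as to AC50: potency for gain of reporter signal over DMSO so agonist or activator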). The essentials:
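Cells (HepG2) are transfected with multiple reporter transcription units, exposed to chemical for 24 h, then total RNA is reverse-transcribed and amplified. Labelled products are quantified by capillary electrophoresis; induction is referenced to DMSO.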

The target of experiment [2] is human Peroxisome Proliferator-activated Receptor delta (PPARd), PPARD (gene 5467) (UniProt Q03181). The experiment in a line: ATG_PPARd_TRANS: Attagene TRANS-FACTORIAL HepG2 Assay for human Peroxisome Proliferator-activated Receptor delta (PPARd) (AID 2283002; active = hit-call score of the fitted dose curve at least 0.9, where 1 is the maximum). In outline:
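Measured quantity: GAL4-UAS reporter transcript induction in HepG2 after 24 h chemical dosing, with NR-Gal4 chimeras supplied by transient transfection. Detection by RT-PCR and capillary electrophoresis; upward fit against DMSO.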

Read-out in experiment [3]: Intercellular Adhesion Molecule 1 (ICAM1), ICAM1 (gene 3383)
In words: BSK_3C_ICAM1: BioMAP Diversity Plus: 3C Assay for Intercellular Adhesion Molecule 1 (ICAM1) Biomarker Activity (AID 2283003). The following applies: primary human endothelial cells (HUVEC); actives raise or lower the signal. In outline: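 ELISA readout of ICAM1 in human umbilical vein endothelial cells in the 3C system, taken 24 h post-dose. Gain or loss of signal versus DMSO was fitted in both directions, with SRB total-protein staining run in parallel.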

Experiment [4] can be described thus: BSK_3C_Proliferation: Cell Proliferation Assessment in the BioMAP Diversity Plus: 3C Assay (AID 2283006).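 As to AC50: potency may reflect either rise or fall in cell number versus DMSO.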 Particulars: primary human endothelial cells (HUVEC). The essentials: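 Proliferation as total protein: sulforhodamine B (0.1%) stain of TCA-fixed subconfluent human umbilical vein endothelial cells, absorbance 560 nm, 48 h after dosing. Activity fitted in both directions against DMSO baseline.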

The target in experiment [5] is Nuclear receptor subfamily 1 group I member 2 (Homo sapiens) (UniProt O75469). The experiment in a line: ATG_PXR_TRANS: Attagene TRANS-FACTORIAL HepG2 Assay for human Pregnane X Receptor (PXR) (AID 2283008; active = hit-call score of the fitted dose curve at least 0.9, where 1 is the maximum). In outline: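 HepG2 transfected (FuGene 6) with GAL4-UAS reporter units + PXR-Gal4 chimera; dosed 24 h. Total RNA → oligo(dT) RT → PCR → 6-FAM primer extension → HpaI cut → CE. Gain-of-signal vs DMSO.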
Chain of Nuclear receptor subfamily 1 group I member 2 (Homo sapiens) (O75469 whole entry, looked up, the tested form may be a part): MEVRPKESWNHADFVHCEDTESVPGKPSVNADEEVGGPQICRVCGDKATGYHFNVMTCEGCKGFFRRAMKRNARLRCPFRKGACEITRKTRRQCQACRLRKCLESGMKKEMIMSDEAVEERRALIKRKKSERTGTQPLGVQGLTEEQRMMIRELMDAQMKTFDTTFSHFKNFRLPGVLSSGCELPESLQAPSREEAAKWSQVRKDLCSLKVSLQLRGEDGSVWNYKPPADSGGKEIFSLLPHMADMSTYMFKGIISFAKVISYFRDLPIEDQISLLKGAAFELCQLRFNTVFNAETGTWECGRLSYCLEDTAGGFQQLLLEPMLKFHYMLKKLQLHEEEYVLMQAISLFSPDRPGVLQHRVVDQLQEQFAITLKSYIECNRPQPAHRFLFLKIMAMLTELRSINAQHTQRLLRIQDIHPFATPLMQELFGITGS

For experiment [6], the target named is human Thyroid Receptor alpha (THRa1), THRA (gene 7067) (UniProt P10827). In words: ATG_THRa1_TRANS: Attagene TRANS-FACTORIAL HepG2 Assay for human Thyroid Receptor alpha (THRa1) (AID 2283014; active = hit-call score of the fitted dose curve at least 0.9, where 1 is the maximum). In outline: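 HepG2 cells transiently transfected with chimeric NR-Gal4 and GAL4-UAS reporter units, dosed 24 h. Reporter mRNA quantified by RT-PCR, fluorescent labeling, HpaI digestion and capillary electrophoresis; gain-of-signal fit versus DMSO.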
Chain of human Thyroid Receptor alpha (THRa1), THRA (gene 7067) (P10827 whole entry, looked up, the tested form may be a part): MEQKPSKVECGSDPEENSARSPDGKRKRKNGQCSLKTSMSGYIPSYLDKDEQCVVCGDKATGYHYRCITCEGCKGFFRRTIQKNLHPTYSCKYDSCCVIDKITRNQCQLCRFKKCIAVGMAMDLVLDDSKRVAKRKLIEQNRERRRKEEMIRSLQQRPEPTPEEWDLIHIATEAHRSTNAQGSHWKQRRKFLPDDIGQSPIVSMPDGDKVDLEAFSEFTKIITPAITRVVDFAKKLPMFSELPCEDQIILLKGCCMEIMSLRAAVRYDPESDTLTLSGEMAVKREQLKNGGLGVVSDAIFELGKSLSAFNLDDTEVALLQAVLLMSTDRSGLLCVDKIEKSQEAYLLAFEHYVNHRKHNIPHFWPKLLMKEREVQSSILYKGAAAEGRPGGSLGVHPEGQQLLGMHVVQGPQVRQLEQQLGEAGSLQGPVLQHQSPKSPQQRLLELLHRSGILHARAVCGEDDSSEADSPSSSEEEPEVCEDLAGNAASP

Read-out in experiment [7]: E-selectin (Homo sapiens) (UniProt P16581)
In words: BSK_3C_Eselectin: BioMAP Diversity Plus: 3C Assay for Eselectin Biomarker Activity (AID 2283015).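 As to outcome: cell surface E-selectin protein quantified by ELISA 24 h after dosing.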 Particulars: primary human endothelial cells (HUVEC); actives raise or lower the signal. In outline: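 Primary human umbilical vein endothelial cells (3C system), read 24 h after compound addition; E-selectin measured by ELISA. Bidirectional curve fitting against DMSO baseline; cytotoxicity by parallel SRB total-protein staining.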

Read-out in experiment [8]: Interleukin-1 alpha (IL1a), IL1A (gene 3552)
In words: BSK_BE3C_IL1a: BioMAP Diversity Plus: BE3C Assay for Interleukin-1 alpha (IL1a) Biomarker Activity (AID 2283016). The following applies: primary human bronchial epithelial cells; actives raise or lower the signal. In outline: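 IL-1a measured by ELISA after 24 h treatment of human primary bronchial epithelial cells, with gain or loss of signal fitted versus DMSO. Parallel cultures stained with SRB gauge overt cytotoxicity.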

Read-out in experiment [9]: Monocyte Chemoattractant Protein-1 (MCP1), CCL2 (gene 6347)
In words: BSK_3C_MCP1: BioMAP Diversity Plus: 3C Assay for Monocyte Chemoattractant Protein-1 (MCP1) Biomarker Activity (AID 2283017). The following applies: primary human endothelial cells (HUVEC); actives raise or lower the signal. In outline:
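Human umbilical vein endothelial cells (3C system) exposed to chemicals for 24 h; MCP-1 quantified by ELISA against the DMSO baseline with bidirectional fitting, and parallel SRB staining used to assess cytotoxicity.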

Read-out in experiment [10]: Monocyte Chemoattractant Protein-1 (MCP1), CCL2 (gene 6347)
In words: BSK_4H_MCP1: BioMAP Diversity Plus: 4H Assay for Monocyte Chemoattractant Protein-1 (MCP1) Biomarker Activity (AID 2283018). Particulars: primary human endothelial cells (HUVEC); actives raise or lower the signal. The essentials: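 ELISA of MCP-1 (CCL2) 24 h after chemical dosing of HUVEC in the BioMAP 4H system. Gain or loss versus DMSO fitted; parallel SRB staining (560 nm) tracked overt cytotoxicity.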

Read-out in experiment [11]: Human Leukocyte Antigen - DR isotype (HLADR), HLA-DRA (gene 3122)
The experiment in a line: BSK_3C_HLADR: BioMAP Diversity Plus: 3C Assay for Human Leukocyte Antigen - DR isotype (HLADR) Biomarker Activity (AID 2283019).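 As to outcome: ELISA of cell-surface HLA-DR on HUVEC 24 h after dosing.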 Particulars: primary human endothelial cells (HUVEC); actives raise or lower the signal. In outline:
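HUVEC monoculture, HLA-DR measured by ELISA 24 h after chemical dosing. Fitted bidirectionally against DMSO baseline; parallel SRB staining assessed cytotoxicity, with 3C proliferation read by SRB at 48 h.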

Read-out in experiment [12]: Interleukin-8 (IL8), CXCL8 (gene 3576)
In words: BSK_3C_IL8: BioMAP Diversity Plus: 3C Assay for Interleukin-8 (IL8) Biomarker Activity (AID 2283020). Particulars: primary human endothelial cells (HUVEC); actives raise or lower the signal. In outline:
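IL-8 was measured by ELISA in HUVEC cultures 24 h after chemical dosing, with gain or loss of signal fitted relative to DMSO. Parallel SRB total-protein staining tracked overt cytotoxicity.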

Read-out in experiment [13]: Monokine induced gamma interferon (MIG), CXCL9 (gene 4283)
In words: BSK_3C_MIG: BioMAP Diversity Plus: 3C Assay for Monokine induced gamma interferon (MIG) Biomarker Activity (AID 2283021).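 As to AC50: MIG protein level measured by immunoassay in the treated endothelial cultures.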 The following applies: primary human endothelial cells (HUVEC); actives raise or lower the signal. In outline: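 ELISA measurement of MIG in human umbilical vein endothelial cells 24 h after treatment. Cytotoxicity tracked by SRB staining in parallel cultures; gain or loss of signal fitted relative to DMSO.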

The target of experiment [14] is Peroxisome proliferator-activated receptor gamma (Homo sapiens) (UniProt P37231). The experiment in a line: ATG_PPARg_TRANS: Attagene TRANS-FACTORIAL HepG2 Assay for human Peroxisome Proliferator-activated Receptor-gamma (PPARg) (AID 2283007; active = hit-call score of the fitted dose curve at least 0.9, where 1 is the maximum). In outline:
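After 24 h of chemical exposure, transfected HepG2 cells carrying PPARγ-Gal4 chimera reporter constructs are lysed for RNA. Reporter transcripts are measured by RT-PCR and capillary electrophoresis with fluorescent labelling, and gain of signal is fitted versus DMSO.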

For experiment [15], the target named is human RAR-related Orphan Receptor beta (RORb), RORB (gene 6096) (UniProt Q92753). The experiment in a line: ATG_RORb_TRANS: Attagene TRANS-FACTORIAL HepG2 Assay for human RAR-related Orphan Receptor beta (RORb) (AID 2283010; active = hit-call score of the fitted dose curve at least 0.9, where 1 is the maximum). In outline: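 Read-out is reporter mRNA induction, quantified by RT-PCR with fluorescent capillary electrophoresis, 24 h post-dose in transiently transfected HepG2 expressing exogenous NR-Gal4 chimera. Activity fitted upward versus DMSO.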
Chain of human RAR-related Orphan Receptor beta (RORb), RORB (gene 6096) (Q92753 whole entry, looked up, the tested form may be a part): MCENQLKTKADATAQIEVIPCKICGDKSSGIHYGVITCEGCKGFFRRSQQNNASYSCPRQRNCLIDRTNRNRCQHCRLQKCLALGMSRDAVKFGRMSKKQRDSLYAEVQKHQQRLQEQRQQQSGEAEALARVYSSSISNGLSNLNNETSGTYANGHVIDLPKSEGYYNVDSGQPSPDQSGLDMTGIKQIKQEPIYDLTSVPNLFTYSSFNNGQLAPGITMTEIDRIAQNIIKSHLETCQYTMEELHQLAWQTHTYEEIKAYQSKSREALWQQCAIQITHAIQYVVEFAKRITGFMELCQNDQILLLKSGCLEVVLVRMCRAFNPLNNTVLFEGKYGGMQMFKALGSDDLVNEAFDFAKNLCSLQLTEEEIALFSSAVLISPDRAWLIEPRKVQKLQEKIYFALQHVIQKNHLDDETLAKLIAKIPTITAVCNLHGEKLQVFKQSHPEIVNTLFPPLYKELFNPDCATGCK

Experiment [16] concerns the target human RAR-related Orphan Receptor gamma (RORg), RORC (gene 6097) (UniProt P51449). The experiment in a line: ATG_RORg_TRANS: Attagene TRANS-FACTORIAL HepG2 Assay for human RAR-related Orphan Receptor gamma (RORg) (AID 2283011; active = hit-call score of the fitted dose curve at least 0.9, where 1 is the maximum). The essentials:
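HepG2 cells transiently transfected with GAL4-UAS reporter units and chimeric RORg-Gal4 construct; after 24 h chemical exposure, reporter mRNA measured by RT-PCR with fluorescent capillary electrophoresis, gain of signal fitted against DMSO.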

The target of experiment [17] is Retinoic acid receptor RXR-alpha (Homo sapiens) (UniProt P19793). The experiment in a line: ATG_RXRa_TRANS: Attagene TRANS-FACTORIAL HepG2 Assay for human Retinoid X Receptor alpha (RXRa) (AID 2283012; active = hit-call score of the fitted dose curve at least 0.9, where 1 is the maximum). In outline:
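TRANS format reporting activity of exogenous RXRa-Gal4 chimera in transiently transfected HepG2, 24 h exposure. Reporter transcripts quantified by RT-PCR with capillary electrophoresis, with gain of signal scored relative to DMSO.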

Experiment [18] deals with human Retinoid X Receptor beta (RXRb), RXRB (gene 6257) (UniProt P28702). In words: ATG_RXRb_TRANS: Attagene TRANS-FACTORIAL HepG2 Assay for human Retinoid X Receptor beta (RXRb) (AID 2283013; active = hit-call score of the fitted dose curve at least 0.9, where 1 is the maximum). The essentials:
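Readout is reporter transcript induction after 24 h dosing. It is measured by RT-PCR of total RNA followed by fluorescent capillary electrophoresis. HepG2 liver cells carry transfected multiple reporter units driven by an exogenous RXRb-Gal4 fusion; activity is relative to DMSO.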

The target of experiment [19] is human Retinoic Acid Receptor beta (RARb), RARB (gene 5915) (UniProt P10826). The experiment in a line: ATG_RARb_TRANS: Attagene TRANS-FACTORIAL HepG2 Assay for human Retinoic Acid Receptor beta (AID 2283004; active = hit-call score of the fitted dose curve at least 0.9, where 1 is the maximum). In outline:
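HepG2 cells were transiently transfected with GAL4-UAS reporter units that report activity of exogenous chimeric NR-Gal4 proteins, then exposed to compound for 24 h. Reporter mRNA was quantified by RT-PCR with capillary electrophoresis fluorescence, as gain of signal over DMSO.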

Chain of human Retinoid X Receptor beta (RXRb), RXRB (gene 6257) (P28702 whole entry, looked up, the tested form may be a part): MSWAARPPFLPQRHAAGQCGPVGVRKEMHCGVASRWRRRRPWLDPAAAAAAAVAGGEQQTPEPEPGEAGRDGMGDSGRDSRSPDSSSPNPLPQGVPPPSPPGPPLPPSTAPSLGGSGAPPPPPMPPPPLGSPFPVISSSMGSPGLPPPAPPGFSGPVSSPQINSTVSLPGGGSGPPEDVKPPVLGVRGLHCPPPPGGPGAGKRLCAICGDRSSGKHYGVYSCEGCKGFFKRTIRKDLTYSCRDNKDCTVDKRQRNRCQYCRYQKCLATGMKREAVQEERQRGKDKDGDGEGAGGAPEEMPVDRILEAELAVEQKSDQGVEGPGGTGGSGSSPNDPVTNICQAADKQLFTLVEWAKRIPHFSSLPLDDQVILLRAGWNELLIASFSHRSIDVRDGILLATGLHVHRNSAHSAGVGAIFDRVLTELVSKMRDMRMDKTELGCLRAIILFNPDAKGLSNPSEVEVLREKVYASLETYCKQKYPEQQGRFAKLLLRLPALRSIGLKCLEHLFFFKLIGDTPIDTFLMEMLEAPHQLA
Chain of human Peroxisome Proliferator-activated Receptor delta (PPARd), PPARD (gene 5467) (Q03181 whole entry, looked up, the tested form may be a part): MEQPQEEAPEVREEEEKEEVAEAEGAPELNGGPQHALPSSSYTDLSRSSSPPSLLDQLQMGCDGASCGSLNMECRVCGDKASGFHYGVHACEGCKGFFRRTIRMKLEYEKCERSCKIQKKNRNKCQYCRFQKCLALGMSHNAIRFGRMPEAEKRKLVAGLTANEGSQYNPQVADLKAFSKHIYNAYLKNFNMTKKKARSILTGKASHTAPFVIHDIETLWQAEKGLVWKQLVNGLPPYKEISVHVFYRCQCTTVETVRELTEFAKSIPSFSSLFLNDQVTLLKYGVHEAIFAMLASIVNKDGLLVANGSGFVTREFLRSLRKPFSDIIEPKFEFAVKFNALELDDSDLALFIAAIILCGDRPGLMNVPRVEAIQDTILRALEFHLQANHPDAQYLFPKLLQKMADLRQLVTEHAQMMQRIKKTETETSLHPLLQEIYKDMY
Chain of human Peroxisome Proliferator-activated Receptor alpha (PPARa), PPARA (gene 5465) (Q07869 whole entry, looked up): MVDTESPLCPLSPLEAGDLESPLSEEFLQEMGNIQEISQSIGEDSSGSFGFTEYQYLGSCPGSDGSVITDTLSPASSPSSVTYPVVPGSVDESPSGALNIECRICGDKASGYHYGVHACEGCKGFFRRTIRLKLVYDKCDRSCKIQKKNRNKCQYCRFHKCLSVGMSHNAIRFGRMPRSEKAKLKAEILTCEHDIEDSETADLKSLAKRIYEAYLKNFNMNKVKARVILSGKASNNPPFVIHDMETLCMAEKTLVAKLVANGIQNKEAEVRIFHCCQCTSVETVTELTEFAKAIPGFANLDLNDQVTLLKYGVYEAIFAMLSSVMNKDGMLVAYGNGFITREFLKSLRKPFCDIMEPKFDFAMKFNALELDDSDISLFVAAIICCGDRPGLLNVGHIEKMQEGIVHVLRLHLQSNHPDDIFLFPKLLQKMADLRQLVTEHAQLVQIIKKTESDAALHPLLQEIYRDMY
Chain of human RAR-related Orphan Receptor gamma (RORg), RORC (gene 6097) (P51449 whole entry, looked up, the tested form may be a part): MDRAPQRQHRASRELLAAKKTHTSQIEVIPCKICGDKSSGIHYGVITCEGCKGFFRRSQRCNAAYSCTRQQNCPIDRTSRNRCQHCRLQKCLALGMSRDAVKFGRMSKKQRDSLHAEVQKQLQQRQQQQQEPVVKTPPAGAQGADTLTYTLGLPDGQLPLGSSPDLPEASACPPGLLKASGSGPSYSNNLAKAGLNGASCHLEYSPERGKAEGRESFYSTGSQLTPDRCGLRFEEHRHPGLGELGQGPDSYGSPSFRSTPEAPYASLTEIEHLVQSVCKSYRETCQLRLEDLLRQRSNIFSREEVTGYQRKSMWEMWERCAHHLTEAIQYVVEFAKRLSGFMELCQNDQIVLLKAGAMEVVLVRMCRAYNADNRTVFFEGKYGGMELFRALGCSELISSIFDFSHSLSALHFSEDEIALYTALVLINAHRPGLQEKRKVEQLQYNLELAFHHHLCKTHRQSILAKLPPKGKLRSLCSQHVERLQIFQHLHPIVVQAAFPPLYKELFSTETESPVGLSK
Chain of Peroxisome proliferator-activated receptor gamma (Homo sapiens) (P37231 whole entry, looked up, the tested form may be a part): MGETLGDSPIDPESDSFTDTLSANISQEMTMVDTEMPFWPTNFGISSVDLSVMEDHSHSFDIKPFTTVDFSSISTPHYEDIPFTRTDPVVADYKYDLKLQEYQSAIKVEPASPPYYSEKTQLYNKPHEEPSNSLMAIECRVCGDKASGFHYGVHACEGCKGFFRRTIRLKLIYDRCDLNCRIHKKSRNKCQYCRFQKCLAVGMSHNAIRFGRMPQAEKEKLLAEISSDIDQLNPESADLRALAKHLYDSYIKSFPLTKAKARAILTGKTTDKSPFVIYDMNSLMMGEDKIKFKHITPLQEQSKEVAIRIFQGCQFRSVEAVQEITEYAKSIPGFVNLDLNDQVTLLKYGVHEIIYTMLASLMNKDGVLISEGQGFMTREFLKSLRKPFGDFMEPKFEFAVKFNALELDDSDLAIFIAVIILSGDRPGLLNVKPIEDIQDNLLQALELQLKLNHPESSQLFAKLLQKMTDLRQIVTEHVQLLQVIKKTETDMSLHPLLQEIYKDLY
Chain of E-selectin (Homo sapiens) (P16581 whole entry, looked up): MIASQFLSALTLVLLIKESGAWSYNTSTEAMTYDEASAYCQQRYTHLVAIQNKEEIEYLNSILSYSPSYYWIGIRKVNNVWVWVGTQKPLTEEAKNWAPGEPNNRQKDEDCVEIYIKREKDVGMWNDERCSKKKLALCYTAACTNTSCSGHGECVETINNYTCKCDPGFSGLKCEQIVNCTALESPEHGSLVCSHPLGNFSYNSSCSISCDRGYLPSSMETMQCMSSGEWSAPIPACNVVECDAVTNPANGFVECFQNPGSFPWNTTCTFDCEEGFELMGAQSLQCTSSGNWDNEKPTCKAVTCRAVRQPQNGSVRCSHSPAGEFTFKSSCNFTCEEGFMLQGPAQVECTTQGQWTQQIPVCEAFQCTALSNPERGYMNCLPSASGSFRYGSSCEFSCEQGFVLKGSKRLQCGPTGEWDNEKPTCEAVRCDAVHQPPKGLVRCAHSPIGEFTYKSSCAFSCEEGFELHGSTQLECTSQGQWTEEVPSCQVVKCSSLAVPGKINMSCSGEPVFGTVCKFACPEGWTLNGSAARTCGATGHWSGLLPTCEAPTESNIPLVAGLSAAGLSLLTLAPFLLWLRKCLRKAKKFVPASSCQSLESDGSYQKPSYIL
Chain of human Retinoic Acid Receptor beta (RARb), RARB (gene 5915) (P10826 whole entry, looked up, the tested form may be a part): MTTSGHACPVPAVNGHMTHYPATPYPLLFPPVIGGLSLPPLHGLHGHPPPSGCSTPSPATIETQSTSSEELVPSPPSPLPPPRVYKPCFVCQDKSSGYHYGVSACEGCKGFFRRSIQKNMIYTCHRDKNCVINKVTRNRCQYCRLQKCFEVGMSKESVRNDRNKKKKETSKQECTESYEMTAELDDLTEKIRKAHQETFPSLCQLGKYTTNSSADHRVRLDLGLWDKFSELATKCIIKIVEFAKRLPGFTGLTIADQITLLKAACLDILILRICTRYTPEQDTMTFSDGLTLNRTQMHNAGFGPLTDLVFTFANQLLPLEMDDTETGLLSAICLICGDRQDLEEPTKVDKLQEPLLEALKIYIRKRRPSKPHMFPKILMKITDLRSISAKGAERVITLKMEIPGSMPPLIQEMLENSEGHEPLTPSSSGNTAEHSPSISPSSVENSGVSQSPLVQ

Take `CN(C)C(=O)C1(N2CCCCC2)CCN(CC[C@@]2(c3ccc(Cl)c(Cl)c3)CN(C(=O)c3ccccc3)CCO2)CC1`: the compound was classed as inactive in [1], in experiment [2], in [5] and in experiment [6]. The AC50 in experiment [3] is 36.8 µM (active); in experiment [4], 6.91 µM (active); in experiment [7], 29.8 µM (active); in experiment [8] it was 29.2 µM (active); in [9], 22.9 µM (active); in experiment [10] it was 18.9 µM (active). In addition, the AC50 in experiment [11] is 12.4 µM (active); in experiment [12], 24.3 µM (active); in [13] it was 34.7 µM (active).

`COc1cc(C(=O)NC2CCN(C)CC2)ccc1Nc1ncc2c(n1)N(C1CCCC1)CC(F)(F)C(=O)N2C`: the outcome in experiment [1], in experiment [3], in experiment [14], in [5], in experiment [15] and in [16] was inactive. The compound was called inactive in experiment [17], in [18] and in experiment [6]. The AC50 is 3.45 µM (active) in [2]; 3.69 µM (active) in experiment [4]; 17.2 µM (active) in experiment [7]; 10.2 µM (active) in experiment [8]; 12 µM (active) in experiment [9]; 5.15 µM (active) in [10]. Besides, the figures for the AC50 in [11], in experiment [12] and in experiment [13] were 4.47 µM (active), 7.74 µM (active) and 19.2 µM (active), respectively.

In the case of `OC12N=C(c3ccccc3)SC1Cc1cc(Cl)ccc12` (centres undefined), the compound was called inactive in [1], in experiment [2], in [3], in [15], in experiment [16] and in [18]. In addition, the outcome in experiment [7], in experiment [8], in experiment [9], in experiment [10], in experiment [12] and in [13] was inactive. Also, the AC50 in experiment [4] was 31.5 µM (active); in [14] it was 0.03 µM (active); in [5], 2.41 µM (active); in experiment [11] it was 33.8 µM (active).

Take `CCCOC(=O)c1cc(O)c(O)c(O)c1`: the AC50 in [1] is 27.7 µM (active); in experiment [4], 10.5 µM (active); in [14] it was 31.8 µM (active). In addition, the result in [2], in experiment [3], in experiment [5], in experiment [18], in experiment [6] and in experiment [7] was inactive. Moreover, the result in [8], in experiment [9], in experiment [10], in experiment [11], in experiment [12] and in experiment [13] was inactive.

For `c1ccc2ccccc2c1`, the compound was classed as inactive in experiment [1], in experiment [3], in experiment [19], in experiment [4], in experiment [5] and in [15]. Also, the outcome in experiment [16], in [18], in experiment [6], in experiment [7], in experiment [8] and in experiment [9] was inactive. Moreover, the result in experiment [10], in experiment [11], in experiment [12] and in [13] was inactive. Besides, the AC50 in experiment [18] was 38.9 µM (active).

On to `O=C(O)Cc1cc(I)c(Oc2ccc(O)c(I)c2)c(I)c1`, for which the outcome in [1], in experiment [2], in [3], in experiment [19], in [5] and in experiment [16] was inactive. The outcome in [7], in experiment [9], in [10], in experiment [11], in experiment [12] and in [13] was inactive. Also, the results for the AC50 in experiment [4], in [5] and in experiment [8] were 9.41 µM (active), 19.4 µM (active) and 25.5 µM (active), respectively.

The record behind these values is PubChem BioAssay (EPA / NIEHS).
